According to PubChem BioAssay (NCI):
Several values for one entry are separate records, joined by “and”; a condition that tells them apart may be missing. Equal entries are not always repeated. Compounds without any hit were thinned out: in the full panel of roughly 83,000, 20% have a hit.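 Each cell line was grown in a 96-well plate and treated with one concentration of compound for 48 hours. Values below 10 were considered active.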 Activity calls are given as the source filed them.

System: MDA-MB-468 breast
Assay: NCI-60 one-dose screen, 48 h (100 = growth as untreated, 0 = no growth, -100 = all killed)
Settings: 10 µM unless noted

Row | Compound | growth
1 | Nc1ncc(-c2ccc3ncnc(N4CCc5cc(F)c(Cl)cc54)c3c2)cc1CO | -39.8% (active)
2 | CCCCCCCCCCCCCCCc1cc(O)ccc1N | 70.1% (inactive) and 6.15% (active)
3 | CC(O)c1cnc(/C=C2\SC(=S)N(Cc3ccccc3)C2=O)s1 (centres undefined) | 13.8% (inactive)
4 | O=C(NOCCO)c1ccc2cncn2c1Nc1ccc(I)cc1F | 107% (inactive)
